Inconclusive results are not listed. Where a call stands in place of a potency, no number is given. The source made the active and inactive calls. The call rests on the fitted dose curve; in most records, active means well fitted cell-killing curve with a large enough effect in the repeat runs; inconclusive means weak or mixed curves, or effect the other way; inactive means flat fitted curve, though single readings scatter.
Test: qHTS RealTime-Glo MT Cell Viability Assay in HEK293 cells - 16 hour (AID 1224872); further: nearly all actives have a fitted effect of over 50% in size
Settings: RealTime-Glo luminescence; series mostly up to 76.8 µM
Source text: National Center for Advancing Translational Sciences [NCATS]
NIH Chemical Genomics Center [NCGC]
U.S. Environmental Protection Agency [EPA]
National Institutes of Environmental Health Sciences [NIEHS]
National Toxicology Program [NTP]
U.S. Food and Drug Administration [FDA]
Measure of cell viability is critical in the cell-base assay. Analysis of cell viability is necessary for the characterization of cell responses to cytotoxic drugs and environmental stress. A RealTime-Glo MT Cell Viability Assay to monitor cell viability in real time of continues cell culture during 40 hours of compound treatment was used to screen Tox21 10K library compounds in Hek293 cells. The RealTime-Glo MT Cell Viability Assay is a nonlytic, homogeneous, bioluminescent method to measure cell viability in real time using a simple, plate-based method. The assay involves adding NanoLuc luciferase and a cell-permeant prosubstrate to cells in culture. Viable cells reduce the proprietary prosubstrate to generate a substrate for NanoLuc luciferase. This substrate diffuses from cells into the surrounding culture medium, where it is rapidly used by the NanoLuc Enzyme to produce a luminescent signal. The signal correlates with the number of viable cells, making the assay well suited for cytotoxicity studies.
Tox21 Assay Protocol Summary:
The mixture of Hek293 cell suspension and reagents were dispensed at 600cells/6 ul/well in 1536-well tissue culture treated black solid bottom plates using a Multidrop dispenser. After the assay plates were incubated at a 37 C/5% CO2 incubator for 5 hours, 23 nL of compounds dissolved in DMSO, positive and negative controls was transferred to the assay plate by a pintool work station. The plates were incubated at 37 C for 40 hours. The luminescence intensity were measured at 0h, 8h, 16h, 24h, 32h and 40h time points using ViewLux plate reader during compound treatment.
Potency means the concentration at half of the fitted maximal effect.

Structure (SMILES)	Potency
CCCCOCCOC(=O)COc1nc(Cl)c(Cl)cc1Cl	inactive
COc1ccc(Br)c(C)c1	inactive
O=C1CCCC(=O)O1	inactive
O=C(O)C(=O)Cc1ccccc1	inactive
O=C(O)Cc1cn(-c2ccccc2)nc1-c1ccc(Cl)cc1	inactive
O=C(OCC(O)CO)c1ccccc1Nc1ccnc2c(C(F)(F)F)cccc12 (stereo not given)	5.35 µM (active)
Cc1cc(C(C)(C)C)c(O)c(C)c1CC1=NCCN1	inactive
CCN(CC)CC(=O)Nc1c(C)cccc1C	10.7 µM (active)
CC(=O)Nc1ccc(S(=O)(=O)Cl)cc1	inactive
BrCCCCCBr	inactive
CC(=O)Nc1ccc(S(=O)(=O)Nc2ccc([N+](=O)[O-])cc2)cc1	inactive
Cc1ccc(S(=O)(=O)O)c(C)c1	inactive
CCOC(=O)CC(=O)c1ccccc1	inactive
CC(C)CCCC(C)(C)O	inactive
Cc1cccc2nccnc12	inactive
CO[C@@H]1[C@@H](OC(N)=O)[C@@H](O)[C@H](Oc2ccc3c(O)c(NC(=O)c4ccc(O)c(CC=C(C)C)c4)c(=O)oc3c2C)OC1(C)C	inactive
COc1cc2c(cc1OC)C(=O)CC2	inactive
Cc1ccc2ccc(Cl)cc2n1	inactive
COC(=O)[C@@H]1[C@H]2C[C@H]3c4[nH]c5ccccc5c4CCN3C[C@@H]2CC[C@@H]1O	inactive
NS(=O)(=O)c1cc2c(cc1Cl)CN(C1CCCCC1)C2=O	10.7 µM (active)

Structure (SMILES)	Potency
CCOC(=O)c1ccc(OC(=O)CCCCCN=C(N)N)cc1	inactive
CC(CC=O)CCCC(C)(C)O (stereo not given)	inactive
CC(C)(C)c1n[nH]c(=S)n(N)c1=O	inactive
COc1cc(NS(=O)(=O)c2ccc(N)cc2)nc(OC)n1	inactive
O=S(=O)(O)CCN1CCN(CCO)CC1	inactive
CCCCCCCCCC(C)=O	inactive
CC(C)(C)c1nnc(NS(=O)(=O)c2ccc(N)cc2)s1	inactive
CC1(C)S[C@@H]2[C@H](N=CN3CCCCCC3)C(=O)N2[C@H]1C(=O)O	inactive
Cc1cc(NC(=O)C2=C(O)c3ccccc3S(=O)(=O)N2C)no1	inactive
CC(C)(C)OC(=O)c1ccc(O)cc1	inactive
COCCc1ccc(OCC2CO2)cc1 (stereo not given)	inactive
CC(COC(C)(C)C)OCCCO (stereo not given)	inactive
CC(=O)NCc1c(I)c(NC(C)=O)c(I)c(C(=O)O)c1I	inactive
OCCCCC(O)CO (stereo not given)	inactive
c1ccc2c(c1)ccc1c3ccccc3ccc21	inactive
CC(C)NCC(O)COc1cccc2[nH]ccc12 (stereo not given)	inactive
CNS(=O)(=O)CCc1ccc2[nH]cc(C3CCN(C)CC3)c2c1	inactive
CC(CO)c1ccccc1 (stereo not given)	inactive
O=C1c2cccc3c2[C@H](CCC3)CN1[C@@H]1CN2CCC1CC2	inactive
O=C(OCc1ccccc1)C(=O)OCc1ccccc1	inactive

— PubChem BioAssay (Tox21)
